Holding throughout (test): NCI-60 one-dose screen, 48 h (100 = growth as untreated, 0 = no growth, -100 = all killed)
What all share (conditions): 10 µM unless noted

Test [1] concerns T-47D breast.
Test [2] has as its system BT-549 breast.
Test [3] concerns MDA-MB-435 melanoma.
Test [4] has as its system SW-620 colon.
Test [5] concerns MCF7 breast.
Test [6] has as its system HCT-116 colon.
Test [7] relates to HCC-2998 colon.
The test system of test [8] is KM12 colon.

The panel holds about 83,000 compounds, 20% with a hit somewhere; the sample as a whole holds those more often.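 Negative percent growth values reflect cell death: -40 means 40% of the cells present at the start died, and -100 means all died.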 Values without a mark were called inactive. Active and inactive are the calls of the source. How the source made its calls: active means growth percent below 10; inactive means the rest.

For the compound `CO[C@H]1/C=C/C=C/C=C/C[C@H](OC(=O)[C@@H](C)NC(=O)C2CCCCC2)[C@H](C)[C@@H](O)/C(C)=C\CCC2=CC(=O)C=C(NC(=O)C1)C2=O`, the growth was -15.1% (active) in test [1]; -19.6% (active) in test [2]; -29.1% (active) in test [3]; 2.69% (active) in test [4]; -11% (active) in test [5]; -18.4% (active) in test [6]. The growth is -19.2% (active) in test [7] and -9.05% (active) in test [8].

Take `CCn1c(C)nc([N+](=O)[O-])c1Sc1nc(N)nc2nc[nH]c12`: the growth in test [1] was 44.8%; in test [2] it was 47.9%; in test [3], 25.3%; in test [4], 39.4%; in test [5], 14.5%; in test [6], 16%. Also, the growth in test [7] is 30.6%; in test [8], 21.2%.

Regarding `COc1ccc(Cl)cc1NC(=O)c1cc2c([nH]1)-c1nc(NC(=O)C(C)(C)C)sc1CC2`, the growth in test [1] is 71.3%; in test [2], 71.7%; in test [3], 91%; in test [4], 62.6%; in test [5], 52.1%; in test [6], 12.4%. The growth is 96.5% in test [7] and 83.2% in test [8].

Regarding `O=C(Nc1ccc(-n2ccc3c(NC(=O)c4ccccc4)nccc32)cc1)Nc1cccc(C(F)(F)F)c1`, the growth in test [1] was 57.6%; in test [2] it was 74%; in test [3], 61.4%; in test [4], 63.4%; in test [5], 47.7%; in test [6], 4.34% (active). The values for the growth in test [7] and in test [8] were 67.8% and 11.2%, respectively.

On to `CC1OC(n2c3ccccc3c3c4c(c5c6ccccc6[nH]c5c32)C(=O)N(CCN[C@@H]2CCC[C@H]2N)C4=O)CC(O)C1O` (stereo not given in full), for which the growth in test [1] is 19.6%; in test [2] it was 23.8%; in test [3] it was 18.4%; in test [4], 5.32% (active); in test [5] it was -34% (active); in test [6] it was 9.41% (active). The growth is -9.5% (active) in test [7] and 14.7% in test [8].

Take `CCC(CC(C)C)Nc1ccc(NC(CC)CC(C)C)cc1` (stereo not given): the growth in test [1] was 69.2%; in test [2], 97.1%; in test [3] it was 107%; in test [4], 84.2%; in test [5] it was 89.5%; in test [6], 59.2%. Moreover, the growth in test [7] was 95.6%; in test [8], 63.2%.

Consider `Nc1nc(Nc2ccc(OCc3cccc(F)c3)cc2)c2c(n1)[nH]c1ccc(O)cc12`, for which the growth in test [1] is -59.8% (active); in test [2], -84.9% (active); in test [3], -41% (active); in test [4], -49.5% (active); in test [5] it was -82.7% (active); in test [6], -97.1% (active). For the same compound, the values for the growth in test [7] and in test [8] were -17.6% (active) and -48% (active), respectively.

Regarding `CCOC(=O)C1=C(N)Oc2cc(OC)ccc2C1c1ccc(F)c(F)c1` (stereo not given), the growth is 36.4% in test [1]; 50.2% in test [2]; -15.8% (active) in test [3]; 21.1% in test [4]; 16.6% in test [5]; 31.8% in test [6]. Further, the values for the growth in test [7] and in test [8] were 54.5% and 27%, respectively.

As for `CN1CCN(Cn2nc(-c3cc(Cl)cc(Cl)c3Cl)n(/N=C/c3ccc(Cl)cc3)c2=S)CC1`, the growth is 94.9% in test [1]; 102% in test [2]; 107% in test [3]; 110% in test [4]; 95.5% in test [5]; 89.4% in test [6]. In addition, the figures for the growth in test [7] and in test [8] were 103% and 107%, respectively.

As to `Cc1ccc(-c2cn3cc([N+](=O)[O-])ccc3n2)cc1`, the growth in test [1] is 46.6%; in test [2], 53.9%; in test [3] it was 70.8%; in test [4] it was 100%; in test [5] it was 34.8%; in test [6], 70.3%. The growth in test [7] is 88%; in test [8], 91.4%.

For `O=[N+]([O-])c1ccccc1NC1c2ccccc2Oc2ccccc21`, the growth in test [1] was 76.5%; in test [2], 54.8%; in test [3], -47.7% (active); in test [4], 19.8%; in test [5], 57.1%; in test [6], 30.3%. For the same compound, the growth is 66% in test [7] and 26.3% in test [8].

With `CC(C)C1(C(C)C)NC(=O)NC1=O`, the growth in test [1] is 109%; in test [2], 111%; in test [3], 114%; in test [4], 127%; in test [5] it was 101%; in test [6], 98.5%. Moreover, the growth in test [7] was 102%; in test [8], 138%.

As to `Cl[C@@H]1CCO[C@H](c2cc3ccccc3c3ccccc23)C1`, the growth in test [1] is 99.5%; in test [2] it was 87.4%; in test [3], 101%; in test [4] it was 95.4%; in test [5], 97.5%; in test [6] it was 90.3%. In addition, the results for the growth in test [7] and in test [8] were 94.8% and 100%, respectively.

In the case of `Cc1cc(SCc2ccc(Cl)cc2Cl)nc(SCc2ccc(Cl)cc2Cl)n1`, the growth in test [1] was 114%; in test [2], 106%; in test [3], 97.2%; in test [4], 101%; in test [5], 92.8%; in test [6], 95.9%. Further, the growth in test [7] was 100%; in test [8], 97.4%.

As for `CC1=C[S+](c2ccccc2)c2cccc3cc4ccccc4c1c23` (stereo not given), the growth in test [1] is -51.9% (active); in test [2] it was -10.9% (active); in test [3], 0.153% (active); in test [4], -13.4% (active); in test [5], -49.9% (active); in test [6], -87.6% (active). Also, the values for the growth in test [7] and in test [8] were -89.4% (active) and -88% (active), respectively.

For the origin of these results see PubChem BioAssay (NCI).
